# G9a inh: inhibitors of human histone lysine methyltransferase G9a; Q96KQ7; G9a H3K9 monomethylation, AlphaScreen, 2 h; Potency, µM (top dose mostly 102 µM), inactives show at the top dose activity, negative = inhibition, actives largely listed as inhibitors; hit rate 8.8% among 350,000; note: potency is the fitted concentration of half-maximal effect; % is set by controls: 0 for no effect and ±100 for the full control effect; nearly all actives have a fitted effect of over 75% in size
#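 AlphaScreen read-out: biotin-H3K9 peptide (500 nM) methylation by 20 nM enzyme with 20 uM SAM, 2 h at room temperature after 15 min compound preincubation; anti-monomethyl H3K9 antibody plus donor/acceptor beads, 10 min dark.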
# JMJD2A Tudor: inhibitors of human JMJD2A Tudor domain | O75164 | AlphaScreen JMJD2A-Tudor / H3K4me3 peptide binding | Potency, µM (titrated, usually from 114 µM), inactives show at the highest dose activity change, negative = inhibition, actives largely listed as inhibitors | hit rate 4.4% among 390,000 | AID 504339; note: potency is the fitted concentration of half-maximal effect; % is set by controls: 0 for no effect and ±100 for the full control effect; nearly all actives have a fitted effect of over 50% in size
# BAZ2B inh: inhibitors of human BAZ2B bromodomain; Q9UIF8; AlphaScreen BAZ2B-H3K14Ac peptide displacement; Potency, µM (doses to about 114 µM), without a hit: top-dose activity change, negative = inhibition, hits mostly inhibitors; hit rate 4.4% among 360,000; AID 504333; note: potency is the fitted concentration of half-maximal effect; % is set by controls: 0 for no effect and ±100 for the full control effect; nearly all actives have a fitted effect of over 60% in size
#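 In this displacement format the biotinylated H3(5-23) peptide acetylated at Lys14 serves as ligand at 50 nM, with BAZ2B at 50 nM in PBS pH 7.4 containing 0.01% Tween-20. Donor and acceptor beads are 10 ug/mL final.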
# HP1b binding inh: blocks HP1-beta chromodomain binding to methylated histone tails. P83916. AlphaScreen HP1-beta / biotin-H3K9me3 peptide binding. Potency, µM (series often up to 114 µM), without a hit: at the highest dose activity change, negative = inhibition, actives largely listed as inhibitors. hit rate 0.56% among 390,000. AID 540317; note: potency is the fitted concentration of half-maximal effect; nearly all actives have a fitted effect of over 70% in size
#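 AlphaScreen: HP1-beta (50 nM) preformed 30 min with biotin-H3(1-18)K9me3 peptide (50 nM) in PBS pH 7.4, 0.01% Tween-20. Compound added for 30 min at RT, then streptavidin donor/nickel chelate acceptor beads (10 ug/mL) for 30 min.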
# CtBP-E1A blk: inhibitors of CtBP/E1A interaction | AlphaScreen GST-E1A/His-CtBP binding, 1536-well; stronger effect = lower value | activity change, % (concentration not given with the values) | hit rate 0.49% among 340,000; in the data active = activity change below about -65%; inconclusive = mostly about -30% to -63%; note: % is set by controls: 0 for no effect and ±100 for the full control effect
#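 AlphaScreen with 125 nM GST-E1A and 125 nM His-CtBP (5X stocks) in Tris pH 8.0, 300 mM NaCl, BSA, Tween 20, TCEP. Compounds preincubated 2 h at 37 deg C, then glutathione donor/nickel acceptor beads added for 1 h at 37 deg C in dark.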
# Six1-Eya2 inh: blocks human Six1 binding to Eya2. AlphaScreen GST-Six1/His-Eya2 binding, biochemical; stronger effect = lower value. Q15475+O00167. hit rate 0.56% among 360,000. activity change, % (test concentration not listed); in the data active = activity change below about -65%; inconclusive = mostly about -30% to -63%; note: % is set by controls: 0 for no effect and ±100 for the full control effect
# Target sequence (O00167 whole entry, looked up): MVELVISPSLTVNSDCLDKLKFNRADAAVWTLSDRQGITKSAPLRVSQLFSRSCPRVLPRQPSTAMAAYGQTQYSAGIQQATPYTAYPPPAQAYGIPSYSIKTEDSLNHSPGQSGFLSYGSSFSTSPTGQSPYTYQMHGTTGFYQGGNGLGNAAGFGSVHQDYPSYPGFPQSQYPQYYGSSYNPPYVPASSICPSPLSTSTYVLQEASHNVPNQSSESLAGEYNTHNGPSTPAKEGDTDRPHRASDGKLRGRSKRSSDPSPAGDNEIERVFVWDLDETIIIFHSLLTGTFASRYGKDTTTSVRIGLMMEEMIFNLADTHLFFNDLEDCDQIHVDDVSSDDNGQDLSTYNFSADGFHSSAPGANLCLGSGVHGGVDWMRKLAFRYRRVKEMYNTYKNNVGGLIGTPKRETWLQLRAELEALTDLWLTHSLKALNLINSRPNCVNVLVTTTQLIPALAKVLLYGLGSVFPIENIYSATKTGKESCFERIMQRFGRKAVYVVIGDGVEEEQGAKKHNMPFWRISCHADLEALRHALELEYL
# Target sequence (Q15475 whole entry, looked up): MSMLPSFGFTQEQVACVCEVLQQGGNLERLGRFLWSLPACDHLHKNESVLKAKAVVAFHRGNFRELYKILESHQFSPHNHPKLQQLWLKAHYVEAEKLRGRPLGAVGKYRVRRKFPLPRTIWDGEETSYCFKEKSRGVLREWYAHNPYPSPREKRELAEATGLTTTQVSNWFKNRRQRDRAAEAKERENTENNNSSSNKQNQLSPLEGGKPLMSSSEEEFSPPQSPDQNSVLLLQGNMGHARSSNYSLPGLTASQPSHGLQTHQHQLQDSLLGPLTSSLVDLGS
#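 Six1/Eya2 binding was read as AlphaScreen signal after compounds were pinned into GST-Six1 plus His-tagged Eya2 (5X stock 250/500 nM) in pH 8.0 Tris/NaCl/TCEP buffer, beads added, then incubated 1 h, 37 C, dark.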
# Numbers without * were called inactive; ? = inconclusive; · = no result given; ! = not confirmed by another sample; [ ] = dose if it differs, or a comment. Compounds with a hit are over-represented: about 10% of the library has one in this group of screens. Unless noted, calls come from the whole dose curve; as a rule, active = well fitted inhibition curve with a large enough effect; inconclusive = small, poorly fitted or top-dose-only effect; inactive = no such curve, though single readings can be large or run the other way.
SMILES,G9a inh,JMJD2A Tudor,BAZ2B inh,HP1b binding inh,CtBP-E1A blk,Six1-Eya2 inh
CCCCC[C@@H](C)N1C[C@H](COCc2ccccc2)Oc2cc(N3CCC[C@@H]3CO)ccc2S1(=O)=O,·,·,·,·,-1.5,-10.9
CN(C)c1ccc(-c2sc(Nc3ccccc3)n[n+]2-c2ccc(F)cc2)cc1,·,?,9.9%,1.3%,-1.2,4.4
NC(=O)C1CCN(C2=C(NS(=O)(=O)c3ccc(Cl)cc3)C(=O)c3ccccc3C2=O)CC1,25.1µM*,?,35.5µM*,-19.5%,·,-25.2
O=C1CN(S(=O)(=O)c2cc(Cl)ccc2Cl)CCN1,-1.8%,-9.1%,-1.3%,22.0%,-9.2,23.0
CCn1c(SCC(=O)Nc2cc(OC)ccc2OC)nc2c(c1=O)SCC2,-28.3%,?,79.4µM*,-18.8%,11.4,-14.5
S=c1[nH]nc(COc2ccccc2)n1/N=C/c1ccc(Cl)c(Cl)c1,12.6µM*,?,-14.8%,?,-3.9,-2.8
CC(C)c1ccc(-c2nnc3n(CCc4ccccc4)c(=O)c4ccccc4n23)cc1,-33.7%[59 µM],-15.9%,-0.8%,34.8%,·,·
Cc1ccc(S(=O)(=O)c2[nH]c(-c3ccccc3)nc2SCC(=O)O)cc1,?,-17.9%,-20.6%,42.4%,·,·
CC(C)CCNC(=O)NC(=O)CSc1ccc(S(=O)(=O)N2CCOCC2)cn1,1.58µM*,-15.8%,-5.3%,-10.2%,9.6,2.5
O=S(=O)(Nc1ccc(O)c(NS(=O)(=O)c2ccccc2)c1)c1ccccc1,0.316µM*,63.1µM*,?,-30.2%,1.6,-10.2
COc1ccc(C(=S)NCS(=O)(=O)c2ccc(C)cc2)cc1,8.91µM*,-27.2%,?,-28.6%,3.8,13.3
CN(C)CCCN1c2ccccc2Sc2ccccc21,44.7µM*!,-13.7%,?,24.4%,-19.9,-15.7
O=C(c1ccccc1)c1ccccc1N1C(=O)C=CC1=O,0.794µM*,17.8µM*,-27.6%,11.2µM*,-19.8,-13.5
CCc1ccc(N2CC(C(=O)Nc3cccc(S(=O)(=O)N4CCCC4)c3)CC2=O)cc1 (stereo unspecified),14.4%[0.501 µM],-31.8%,-1.1%,5.9%,6.0,-6.5
O=C(C[n+]1cc(Br)cc(Br)c1)c1ccc(-c2ccccc2)cc1,25.1µM*,?,?,16.7%,-10.2,-4.4
CN(CC(O)CON=C1c2ccccc2-c2ccccc21)S(=O)(=O)c1ccc(Br)cc1 (stereo unspecified),11.6%,-13.7%,11.9%,25.6%,11.0,3.4
CCOC(=O)c1c2c3c(c(Cl)ccc3[nH]c1=O)C(=O)c1ccccc1-2,?,-23.8%,31.6µM*,3.8%,-89.1*,-76.4*
Cc1ccccc1C1CC(=O)Oc2ccc(O)cc21 (stereo unspecified),10µM*,·,·,·,·,·
CCNC(=O)C1(C)CCN(C(=O)c2cccs2)C1 (stereo unspecified),·,·,·,·,5.0,1.4
CCCSc1cc(N2CCCC2)nc(-c2ccccc2)n1,95.1%,121.0%,26.1%,144.6%,-2.1,13.8
CCCCCSc1nnc2c(n1)OC(c1ccc(C)s1)N(C(C)=O)c1ccccc1-2 (stereo unspecified),?,?,-38.0%,-7.8%,·,·
COCCn1c(C)cc(C2=NNC(=Nc3ccccc3)SC2)c1C,?,-32.5%,50.1µM*,-3.4%,31.7,14.5
COc1cc(CCNc2ccc3nnc(-c4ccccc4)n3n2)cc(OC)c1OC,-45.6%,-12.8%,-21.6%,40.9%,-90.0*,-80.0*
CC(C)c1nc(SCC(=O)c2ccc(F)cc2)c2ccccc2n1,39.8µM*,118.1%,49.0%,104.4%,7.1,22.1
CC(=O)Nc1ccc(NC(=O)CSc2ccc(C(F)(F)F)cc2[N+](=O)[O-])cc1,44.7µM*,-8.8%,-10.1%,8.9%,-15.9,7.0

# Compound activity: PubChem BioAssay, National Center for Advancing Translational Sciences (NCATS)
